Data on 24 compounds can be found in PubChem BioAssay (Tox21).

Test [1] is described as follows: qHTS assay to identify small molecule agonists of H2AX (AID 1224845; active = well fitted activation curve with a large enough effect in the signal ratio in the repeat runs, not every such curve was filed as active; the % refers to the signal ratio; also: potency is read from the fitted curve at half-maximal effect). In outline: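 Wild-type CHO-K1 cells, plated overnight, exposed 3hr at 37C to 15 concentrations (0.76% DMSO final). Lysed, then HTRF anti-pH2AX (S139) cryptate and anti-H2AX-d2 antibodies, 24 hr room temperature; 665/620 nm emission read.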
(qHTS replaces the single test concentration by a dilution series.)

A short description of test [2]: qHTS assay to identify small molecule agonists of the hypoxia (HIF-1) signaling pathway (AID 1224846; active = well fitted activation curve with a large enough effect in the signal ratio in the repeat runs, not every such curve was filed as active; the % refers to the signal ratio). In short, it runs like this: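 Reporter induction in HRE-bla ME-180 cells is taken as agonism: cells sit 5 hrs after plating, receive compounds or DMSO only, incubate 17 hrs at 37C under 5% CO2, and are loaded with CCF4-AM for beta-lactamase FRET measurement.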
Test [3] in a line: qHTS RealTime-Glo MT Cell Viability Assay in HepG2 cells - 24 hour (AID 1224867). Also: nearly all actives have a fitted effect of over 50% in size. Also: potency is read from the fitted curve at half-maximal effect. In outline: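 HepG2 suspension premixed with RealTime-Glo reagents is plated at 600 cells per well and left 5 h at 37 C/5% CO2. Compounds in DMSO then go in, and bioluminescence reflecting viable cell number is recorded over 40 h.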
A short description of test [4]: qHTS RealTime-Glo MT Cell Viability Assay in HEK293 cells - 32 hour (AID 1224868). Also: nearly all actives have a fitted effect of over 50% in size. Also: potency is read from the fitted curve at half-maximal effect. In short, it runs like this:
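Reads taken at 0, 8, 16, 24, 32 and 40 h from the same wells. HEK293 cells (600/well) carried RealTime-Glo reagents from seeding, with compound added after a 5 h settle at 37 C.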

Test [5] in a line: A CellTox Green Cytotoxicity Assay to monitor cytotoxicity in HEK293 cells - 0 hour (AID 1224869). Also: nearly all actives have a fitted effect of over 50% in size. Also: potency is read from the fitted curve at half-maximal effect. In short, it runs like this: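 Tox21 screen in HEK293: membrane-impermeant cyanine dye fluoresces on binding dead-cell DNA; compound pinned 5 h post-seeding, plates held at 37 C, signal read repeatedly through 40 h.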
Test [6] can be described thus: qHTS RealTime-Glo MT Cell Viability Assay in HepG2 cells - 40 hour (AID 1224870). Also: nearly all actives have a fitted effect of over 50% in size. Also: potency is read from the fitted curve at half-maximal effect. In outline: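 HepG2 cells (600/well) mixed with RealTime-Glo MT reagent, settled 5 h at 37 C/5% CO2 before compound addition. Nonlytic NanoLuc luminescence from viable-cell prosubstrate reduction read repeatedly during 40 h treatment at 37 C.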
Test [7] is described as follows: qHTS assay to identify small molecule agonists of the hypoxia (HIF-1) signaling pathway - cell viability counter screen (AID 1224844; calls by dose curve; also: nearly all actives have a fitted effect of over 50% in size; also: potency is read from the fitted curve at half-maximal effect). In outline: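 HRE-bla ME-180; 0.5% dFBS; cpd 17 h, 37C, 5% CO2; CellTiter-Glo lum., 30 min RT, post-FRET read, same wells.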
Test [8] is described as follows: qHTS assay to identify small molecule antagonists of the estrogen related receptor (ERR) signaling pathway from Tox21 library (AID 1224848). Also: nearly all actives have a fitted effect of over 50% in size. Also: potency is read from the fitted curve at half-maximal effect. In outline: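 Compounds dissolved in DMSO are pin-transferred onto ERR reporter cells (2,000 per well) that have settled for 6 h at 37 C. Plates then incubate 18 h at 37 C before ONE-Glo luciferase reagent and a luminescence read 30 min later.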

The nature of test [9]: qHTS assay to identify small molecule agonists of H2AX - cell viability counter screen (AID 1224847; calls by dose curve; also: nearly all actives have a fitted effect of over 30% in size; also: potency is read from the fitted curve at half-maximal effect). In outline: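 Cytotoxicity counter screen in wild-type CHO-K1 cells: a 3 hr compound treatment at 37C across 15 concentrations, followed by CellTiter-Glo luminescence to gauge viable cells.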
Test [10] is described as follows: qHTS assay to identify small molecule agonists of the estrogen related receptor (ERR) signaling pathway from Tox21 library (AID 1224849; calls by dose curve; also: nearly all actives have a fitted effect of over 15% in size). Particulars: ERR reporter cell line, ONE-Glo luciferase, 18 h; at 92.4 µM (top of the series) unless noted. In outline:
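Tox21 compounds tested for ERR agonism in an NTP reporter cell line: 18 h treatment at 37 C, then ONE-Glo luminescence.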

The structures appear in SMILES notation. Values joined by “and” are separate entries in the source; they are usually repeats but may differ in a detail not shown here. Equal values may be shown once. Unmarked numbers belong to inactive results. Inconclusive results are not listed. Active and inactive are the calls of the source. Unless noted, calls follow the shape of the dose curve; as a rule, active = well fitted curve in the direction sought with a large enough effect in the repeat runs; inconclusive = weak or mixed curves; inactive = no such curve, though single readings can be large; an effect the other way counts as inactive or inconclusive.
% is scaled to controls: 0 for no effect and ±100 for the full control effect.

Turning to `O=C(Oc1ccccc1)c1ccccc1C(=O)Oc1ccccc1`, the Potency result in test [1], in test [2], in [3], in test [4], in test [5] and in [6] was “inactive” in each case.
For the compound `CCCCN(CCCC)C(=O)N(CCCC)CCCC`, the Potency entry in test [1], in test [2], in test [3], in [4], in [5] and in [6] was “inactive” throughout.
As to `OCc1c[nH]c2ccccc12`, the Potency result in test [7], in test [3], in [5] and in test [6] was “inactive” each time. The Potency in [8] was 13.7 µM (active).
Consider `Oc1cccc(-c2c3nc(c(-c4cccc(O)c4)c4ccc([nH]4)c(-c4cccc(O)c4)c4nc(c(-c5cccc(O)c5)c5ccc2[nH]5)CC4)C=C3)c1`, for which the Potency result in test [7], in test [5] and in [6] was “inactive” in each case.
Consider `CCCCN1C(=O)[C@@H]([C@H](O)C2CCCCC2)NC(=O)C12CCN(Cc1ccc(Oc3ccc(C(=O)O)cc3)cc1)CC2`, for which the Potency result in [1], in test [2], in test [9], in [4], in [5] and in test [6] was “inactive” each time. The activity change, positive = activation in test [10] was -19.3%.
Consider `N=C1N=C(N)c2ccccc21`, for which the Potency in [7] was 21.9 µM (active); in [4] it was 24.5 µM (active). Also, the Potency entry in [5] was “inactive”.
For `CCCC(C)c1ccccc1O` (stereo not drawn), the Potency entry in [1], in [2], in test [4], in test [5] and in test [6] was “inactive” each time.
Regarding `CCOC(=O)O[C@H](C)OC(=O)c1ccc2c(c1)cc(C(=O)NC1CCN(C(C)C)CC1)n2Cc1cc(-c2ccc(Cl)s2)on1`, the Potency was 28.9 µM (active) in [7], 11.5 µM (active) in [3], 11.5 µM (active) in test [4] and 10.2 µM (active) in test [6]. In addition, the Potency result in test [5] is “inactive”.
Regarding `CC(C)(C)c1ccc(C(=O)O)cc1`, the Potency result in [1], in test [2], in test [9], in [3], in test [4] and in test [5] was “inactive” each time.
Take `CCN(C(=O)N(CC)c1ccccc1)c1ccccc1`: the Potency result in test [1], in test [2], in [3], in test [5] and in test [6] was “inactive” throughout. Also, the activity change, positive = activation in test [10] is -25.8%.
Take `CC(C)C(C)(C)C(C)(C)C(C)(C)S`: the Potency entry in test [1], in test [2], in test [9], in test [3] and in [4] was “inactive” in each case.
For the compound `CCCCC(CC)COC(=O)c1ccccc1C(=O)O` (stereo not drawn), the Potency entry in test [1], in [2], in test [3], in [5] and in [6] was “inactive” throughout.
For `CCCCC(CC)COP(=O)(O)OCC(CC)CCCC` (stereo not drawn), the Potency result in [1], in [9], in test [3], in test [5] and in [6] was “inactive” throughout. Moreover, in test [8], the Potency is 30.7 µM (active) and 27.3 µM (active). For the same compound, the activity change, positive = activation in test [10] is -51.6% and -55.8%.
Regarding `O=C(c1ccc(O)cc1O)c1ccc(O)cc1O`, the Potency result in [1], in test [2], in test [3], in test [4], in test [5] and in test [6] was “inactive” each time.
As to `Cc1cc(O)c(Cl)c(C)c1Cl`, the Potency entry in test [2], in [8], in [3], in [4], in [5] and in test [6] was “inactive” throughout. In addition, the Potency in [9] was 101 µM (active). The activity change, positive = activation in test [10] is 1.15%.
Regarding `CCC1=C[C@@H]2CN(C1)Cc1c([nH]c3ccccc13)[C@@](C(=O)OC)(c1cc3c(cc1OC)N(C)[C@H]1[C@@](O)(C(=O)OC)[C@H](OC(C)=O)[C@]4(CC)C=CCN5CC[C@]31[C@@H]54)C2`, the Potency entry in test [2], in [9] and in [5] was “inactive” in each case. Besides, the Potency in test [8] is 18.8 µM (active); in test [4] it was 0.0151 µM (active). Besides, the activity change, positive = activation in [10] is -48.8% [at 42.5 µM].
For `CCN(Cc1cccnc1)C(=O)c1cccc(Cl)c1[C@]1(C)C(=O)N(Cc2ccc(OC)cc2OC)c2ccc(Cl)cc21`, the Potency entry in [1], in test [9] and in [5] was “inactive” each time. Further, the Potency in test [4] was 20.4 µM (active).
Turning to `CC[C@@]1(O)C(=O)OCc2c1cc1n(c2=O)Cc2cc3c(CN(C)C)c(O)ccc3nc2-1`, the Potency in test [1] was 1.39 µM (active); in test [8], 1.19 µM (active); in [4], 0.0674 µM (active); in test [5], 23.9 µM (active); in test [6], 5.35 µM (active). In addition, the Potency entry in test [9] is “inactive”. For the same compound, the activity change, positive = activation in test [10] is -50.2% [at 42.5 µM].
Consider `Cc1cccc(CN2CCN(C(c3ccccc3)c3ccc(Cl)cc3)CC2)c1` (stereo not drawn), for which the Potency entry in test [1], in test [3], in [4], in [5] and in test [6] was “inactive” in each case. Moreover, the Potency in [8] is 26.6 µM (active). The activity change, positive = activation in test [10] is -29.2% [at 42.5 µM].
For `CCCCCCCCCCCCCCCCCC[N+](C)(C)Cc1ccccc1`, the Potency result in test [1] and in test [5] was “inactive” each time. Moreover, the Potency is 19.5 µM (active) in [8], 49.5 µM (active) in test [3], 2.78 µM (active) in test [4] and 22.1 µM (active) in test [6].
On to `CN1CCN(CCC(=O)N2c3ccccc3Sc3ccc(C(F)(F)F)cc32)CC1`, for which the Potency entry in [2] and in test [5] was “inactive” in each case. Also, in test [10], the activity change, positive = activation is -67.1% [at 42.5 µM]. Also, the Potency in test [3] is 23.9 µM (active).
In the case of `Oc1cc2ccccc2c2ccccc12`, the Potency in test [1] was 17.9 µM (active); in test [3], 11 µM (active); in [4] it was 11 µM (active); in test [6] it was 11 µM (active). Also, in test [5], the Potency result is “inactive”.
As to `CS(=O)(=O)CCNCc1ccc(-c2ccc3ncnc(Nc4ccc(OCc5cccc(F)c5)c(Cl)c4)c3c2)o1`, the Potency result in test [1] and in [5] was “inactive” each time. The Potency in test [8] is 9.44 µM (active). In test [10], the activity change, positive = activation was -48.5% [at 42.5 µM].
In the case of `CCCCCCCCCCCCc1ccc(O)cc1`, the Potency in test [1] was 56.6 µM (active); in [9] it was 45 µM (active); in test [8], 54.5 µM (active); in [4] it was 43.6 µM (active); in test [6], 54.9 µM (active). The activity change, positive = activation in test [10] is -63.6%. Besides, the Potency result in test [5] is “inactive”.
